Assay outcomes from PubChem BioAssay.
Fluor 339 460: intrinsic fluorescence of library compounds, ex339/em460 – biochemical, MLSMR library, data from DPM-DC assay, artefact control, profiling panel; compound autofluorescence, ex339/em460 nm, NADH buffer; hits give high values; 1 = no-compound wells, NADH background; hit rate 5.5% among 65,000; AID 709, 2007; fluorescence fold increase at 10 µM;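 active = at 10 µM, mean starting fluorescence two-fold or more over control wells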;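 also: signal is the first read of a kinetic run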
Spn PMK inh: S. pneumoniae PMK inhibitors, primary screen, biochemical, mevalonate pathway, pilot trial included; inhibition, % at 10 µM; purified PMK, PK/LDH-coupled NADH absorbance 340 nm; phosphomevalonate kinase (Streptococcus pneumoniae D39); hit rate 0.49% among 65,000;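 active = top-ranked compounds by inhibition in the single 10 µM screen, taking a fixed number of the strongest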
A340 absorber: compound light absorbance at 340 nm, profiling panel, artefact control, biochemical, MLSMR library, data from PS, PMK, MK assays | 65,000 tested, under 10 active | fold change at 10 µM | compound absorbance at 340 nm, fold over control | AID 708, 2007;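 active = at 10 µM dose, initial 340 nm absorbance at least 2 fold that of control wells; inactive = change under 2 fold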;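 also: initial absorbance extrapolated from kinetic A340 decline of NADH oxidation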
DPM-DC inhibit: S. pneumoniae DPM-DC inhibitors, primary screen, biochemical, PK/LDH-coupled NADH fluorescence | purified DPM-DC | hit rate 0.49% among 65,000 | calls only at 10 µM | diphosphomevalonate decarboxylase (Streptococcus pneumoniae D39);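 active = the 320 compounds with the highest percent inhibition in the single-dose primary screen, excluding strongly autofluorescent ones, cut at about 32% in these data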;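 also: kinetic rate of NADH fluorescence loss reporting ADP formed by the decarboxylase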
Spn MK inh: S. pneumoniae MK inhibitors, primary screen, biochemical, PK/LDH-coupled NADH absorbance; purified MK, PK/LDH-coupled NADH absorbance 340 nm; inhibition, % at 10 µM; hit rate 0.48% among 65,000; AID 555, 2006;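 active = ranked among the strongest by inhibition in the single 10 µM screen, a fixed top-ranked set picked for dose follow-up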
NADH enzymes: inhibitors of PK/LDH coupling enzymes, profiling panel, artefact control, biochemical, MLSMR library; coupled PK/LDH NADH assays, four targets; IC50, µM (highest dose often 10 µM); hit rate 0.02% among 65,000; AID 774, 2007;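 active = single-dose screening hits from any of four coupled enzyme assays that gave an IC50 when retested across doses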;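 also: the DPM-DC format reads NADH fluorescence rather than 340 nm absorbance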
Each line names hits and unclear results; the compound was inactive in the other large screens. Only some compounds are listed: those with a hit (about 6.5% of all), similar ones and a draw of the others.

O=C(CSCc1ccccc1)N1CCN(c2ccc(F)cc2)CC1	none
CCOC(=O)CNC(=O)c1sc2nc(C)cc(C)c2c1N	Fluor 339 460 3.9 (not shown: DPM-DC inhibit)
Cc1cc(O)c(NC(=O)c2ccc(Br)o2)cc1C	none
CC(C)c1ccc(NC(=O)C2CC(=O)N=C(N)S2)cc1 (stereo unspecified)	none
CCCOc1ccc(N2C(=O)CC(N3CCC(c4nncn4CC)CC3)C2=O)cc1 (stereo unspecified)	none
c1ccc(-c2nc(-c3ccco3)cs2)nc1	Fluor 339 460 2.1 (not shown: DPM-DC inhibit)
Cc1cc(=O)oc2cc(OCC(=O)N3CCCC(C)C3)ccc12 (stereo unspecified)	Fluor 339 460 2.7
CCOC(=O)c1ccc(Oc2c(C)oc3c(CN4CCN(C)CC4)c(O)ccc3c2=O)cc1	Fluor 339 460 3.9 (not shown: DPM-DC inhibit)
CCCCCCNC(=O)C(C(=O)OCC)C1CCCCC1 (stereo unspecified)	none
COC(=O)c1[nH]c2ccccc2c1NC(=O)CN1CCN(C/C=C/c2ccccc2)CC1	none
CCOC(=O)C1CCCN(S(=O)(=O)c2ccc(OC)c3ccccc23)C1 (stereo unspecified)	none
O=C(NCc1ccco1)C1CCN(c2ccc(N3CCOCC3)nn2)CC1	Fluor 339 460 2.5 (not shown: DPM-DC inhibit)
O=C(CSc1nnnn1Cc1ccccc1)NCCc1ccccc1	DPM-DC inhibit active
CCn1ncc(Br)c1C(=O)Nc1sc2c(c1C(=O)OC)CCC2	Fluor 339 460 2.5
COc1ccc2c(C)cc(=O)oc2c1C	Fluor 339 460 2.1 (not shown: DPM-DC inhibit)
CCOc1ccc(-c2nc(CSc3nncs3)cs2)cc1OC	none
COc1ccc(S(=O)(=O)N2CCN(C(=O)COc3ccc4c(C)cc(=O)oc4c3)CC2)cc1	Fluor 339 460 2.6
CCCn1c(N)c(C(=O)CN2CCN(S(=O)(=O)c3cccs3)CC2)c(=O)[nH]c1=O	none
CCOc1ccccc1N(CC(=O)NC1CCCC1)C(=O)CCCC(=O)Nc1ccccn1	none
CCc1ccc(OCC(=O)N(C)C)c(Br)c1	none
O=C(c1ccccc1F)N1CCC(N2CCCCCC2)CC1	none
COc1ccc(N(Cc2cc3ccccc3[nH]c2=O)C(=O)C2CCCO2)cc1 (stereo unspecified)	none
CCOCCCNC(=O)C1CCN(S(=O)(=O)CC)CC1	Spn PMK inh 25
COc1ccc(OCCSc2nnc(-c3ccoc3C)n2C)cc1	none
Cc1nonc1NC(=O)CSc1ccc(-c2ccccc2)nn1	Spn PMK inh 27
N#Cc1nc(-c2ccccc2)oc1N1CCCCC1	Fluor 339 460 3.7 (not shown: DPM-DC inhibit)
COc1ccccc1N1C(=O)c2ccccc2NC1c1ccncc1 (stereo unspecified)	Fluor 339 460 2.1 (not shown: DPM-DC inhibit)
Cc1ccc(C)c(S(=O)(=O)N2CCN(CC(=O)NC(=O)NCc3ccccc3)CC2)c1	none
CCNc1nc(NC(C)C)nc(Oc2ccc(OCCOc3ccc(C)cc3)nn2)n1	none
COc1cc2cc(C(c3nnnn3Cc3ccc(F)cc3)N3CCCCCC3)c(=O)[nH]c2cc1OC (stereo unspecified)	Fluor 339 460 2.1
CCOc1ccc(CC(=O)C2C(=O)CCCC2=O)cc1OCC	none
N#Cc1nc(-c2ccccc2F)oc1NCCc1ccccn1	Fluor 339 460 2.3 (not shown: DPM-DC inhibit)
O=C(O)c1cc2c([nH]c1=O)CCCC2	Fluor 339 460 2.3 (not shown: DPM-DC inhibit)
O=C(CSc1nc2ccccc2n1-c1ccccc1)NCC1CCCO1 (stereo unspecified)	none
CCNC(=O)c1cc2c(=O)n3cccc(C)c3nc2n1C	Fluor 339 460 5 (not shown: DPM-DC inhibit)
Cc1ccc(S(=O)(=O)N2CCOCC2)cc1C(=O)NCc1ccco1	none
